Assay [1] is described as follows: Quantitative High-Throughput drug screen in 47 multiple myeloma cell lines against the NCATS MIPE library collection: XG6_PLB cell viability assay (AID 1919865). Also: nearly all actives have a fitted effect of over 40% in size. The procedure, abridged:
(§1)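 qHTS format: cells plated (500/well), pin-dosed with MIPE 4.0 compounds, kept 48 h at 37 °C. Readout was CellTiter-Glo luminescence, median RLU.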

Assay [2] is described as follows: Quantitative High-Throughput drug screen in 47 multiple myeloma cell lines against the NCATS MIPE library collection: UTMC2_PLB cell viability assay (AID 1919868). Also: nearly all actives have a fitted effect of over 55% in size. Also: potency is read from the fitted curve at half-maximal effect. The following applies: CellTiter-Glo ATP luminescence, 48 h; viability (% of DMSO control): at 45.8 µM (top of the series). The procedure, abridged: as §1
(In general: ATP-based viability assays read luminescence as a measure of living cells.)

Assay [3] in a line: Quantitative High-Throughput drug screen in 47 multiple myeloma cell lines against the NCATS MIPE library collection: PCM6_Riken cell viability assay (AID 1919870). Also: nearly all actives have a fitted effect of over 30% in size. Also: potency is read from the fitted curve at half-maximal effect. The procedure, abridged: as §1
Assay [4] in a line: Quantitative High-Throughput drug screen in 47 multiple myeloma cell lines against the NCATS MIPE library collection: OPM2_DSMZ cell viability assay (AID 1919872). Also: nearly all actives have a fitted effect of over 30% in size. Also: potency is read from the fitted curve at half-maximal effect. The procedure, abridged: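 We plated 500 myeloma cells per well, pinned in MIPE 4.0 compounds, and incubated for 48 hours at 37C. ATP was then quantified with CellTiter-Glo, with DMSO and media-only wells defining 100% and 0%.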

The nature of assay [5]: Quantitative High-Throughput drug screen in 47 multiple myeloma cell lines against the NCATS MIPE library collection: XG1_PLB cell viability assay (AID 1919866). Also: nearly all actives have a fitted effect of over 35% in size. Also: potency is read from the fitted curve at half-maximal effect. A digest of the protocol:
as §1

A short description of assay [6]: Quantitative High-Throughput drug screen in 47 multiple myeloma cell lines against the NCATS MIPE library collection: VP6_DJ cell viability assay (AID 1919867). Also: nearly all actives have a fitted effect of over 40% in size. Also: potency is read from the fitted curve at half-maximal effect. A digest of the protocol:
as §1

Assay [7] is described as follows: Quantitative High-Throughput drug screen in 47 multiple myeloma cell lines against the NCATS MIPE library collection: PE2_PLB cell viability assay (AID 1919869). Also: nearly all actives have a fitted effect of over 35% in size. Also: potency is read from the fitted curve at half-maximal effect. A digest of the protocol:
as §1

Assay [8] is described as follows: Quantitative High-Throughput drug screen in 47 multiple myeloma cell lines against the NCATS MIPE library collection: KMS11_JCRBsus cell viability assay (AID 1919873). Also: nearly all actives have a fitted effect of over 50% in size. Also: potency is read from the fitted curve at half-maximal effect. The procedure, abridged:
as §1

A short description of assay [9]: Quantitative High-Throughput drug screen in 47 multiple myeloma cell lines against the NCATS MIPE library collection: RPMI8226_ATCC cell viability assay (AID 1919871). Also: nearly all actives have a fitted effect of over 30% in size. Also: potency is read from the fitted curve at half-maximal effect. The procedure, abridged: as §1

Records with an inconclusive call do not appear. The source made the active and inactive calls. Calls follow the shape of the dose curve; as a rule, active = well fitted cell-killing curve with a large enough effect; inconclusive = small, poorly fitted or top-dose-only effect, or effect the other way; inactive = no such curve, though single readings can be large or run the other way.

With `O=S(=O)(O)CCSSCCS(=O)(=O)O`, the Potency result in assay [1], in assay [2], in assay [3] and in assay [4] was “inactive” each time.

For the molecule `C[C@@H]1[C@H](C)CC[C@]2(C(=O)O)CC[C@]3(C)C(=CC[C@@H]4[C@@]5(C)C[C@@H](O)[C@H](O)[C@@](C)(CO)[C@H]5CC[C@]43C)[C@@H]12`, the Potency entry in assay [5], in assay [6], in assay [2], in assay [7], in assay [3] and in assay [4] was “inactive” throughout. The Potency entry in assay [8] is “inactive”.

For the molecule `Cc1cc(O)c2c(c1)C(=O)c1cccc(O)c1C2=O`, the Potency result in assay [5], in assay [7], in assay [3], in assay [9], in assay [4] and in assay [8] was “inactive” in each case.

Regarding `CCN(C(=O)c1c(O)c2c(Cl)cccc2n(C)c1=O)c1ccccc1`, the Potency result in assay [5], in assay [7], in assay [3], in [9], in assay [4] and in assay [8] was “inactive” each time.

Take `COC(=O)[C@H](CCCN=C(N)N)NS(=O)(=O)c1ccc(C)cc1`: the Potency entry in assay [7], in [3], in assay [4] and in [8] was “inactive” in each case.

Regarding `O=C(C=CC#Cc1cccc(NS(=O)(=O)c2ccccc2)c1)NO`, the Potency was 1180 nM (active) in assay [6]; 833 nM (active) in assay [2]; 3320 nM (active) in [7]; 1660 nM (active) in [3]; 2640 nM (active) in assay [9]; 2350 nM (active) in assay [4]. In [8], the Potency was 662 nM (active).

In the case of `C[N+](C)([O-])CCNc1ccc(NCC[N+](C)(C)[O-])c2c1C(=O)c1c(O)ccc(O)c1C2=O`, the Potency result in assay [6], in assay [7], in [9] and in [8] was “inactive” each time.

For the molecule `CCN1CCN(C(=O)N[C@H](C(=O)N[C@@H]2C(=O)N3C(C(=O)O)=C(CSc4nnnn4C)CS[C@@H]23)c2ccc(O)cc2)C(=O)C1=O`, the Potency entry in assay [4] and in [8] was “inactive” in each case.

For the molecule `Nc1nc2c(c(=O)[nH]1)N(C=O)[C@H](CNc1ccc(C(=O)N[C@@H](CCC(=O)O)C(=O)O)cc1)CN2`, the Potency result in [5], in assay [6], in assay [7], in assay [3], in [9] and in [4] was “inactive” each time. Moreover, the Potency result in [8] was “inactive”.

For `C[C@H]1C[C@H]2[C@@H]3CCC4=CC(=O)C=C[C@]4(C)[C@@H]3C(=O)C[C@]2(C)[C@@]1(O)C(=O)CO`, the Potency result in [5], in [7], in [3], in [9], in [4] and in [8] was “inactive” throughout. Moreover, in assay [6], the Potency is 6620 nM (active).

On to `Cc1cc(C(=O)NOCCO)c(Nc2ccc(I)cc2F)n(C)c1=O`, for which the Potency result in assay [3], in [9] and in assay [8] was “inactive” throughout.

As for `O=C(O)CCCCC(CCSCc1ccccc1)SCc1ccccc1` (stereo unspecified), the Potency in [6] was 16600 nM (active). The Potency result in assay [7], in assay [9] and in assay [4] was “inactive” each time.

In the case of `O=C(NCc1ccccc1)[C@H](Cc1ccccc1)NC(=O)[C@@H]1O[C@@H]1C(=O)NCCc1ccc(O)cc1`, the Potency is 14800 nM (active) in assay [5] and 23500 nM (active) in assay [7]. The Potency result in assay [6] and in assay [4] was “inactive” in each case.

With `CC[C@H]1OC(=O)[C@H](C)[C@@H](O[C@H]2C[C@@](C)(OC)[C@@H](O)[C@H](C)O2)[C@H](C)[C@@H](O[C@@H]2O[C@@H](C)C[C@H](N(C)C)[C@@H]2O)[C@](C)(O)C[C@@H](C)C(=O)[C@H](C)[C@@H](O)[C@]1(C)O`, the Potency in assay [5] was 4180 nM (active). In addition, the Potency entry in assay [6], in assay [3], in [9], in assay [4] and in assay [8] was “inactive” in each case.

For the molecule `CC(=O)OCC(=O)[C@@]12N=C(C)O[C@H]1C[C@H]1[C@@H]3CCC4=CC(=O)C=C[C@]4(C)[C@@H]3[C@@H](O)C[C@@]12C`, the Potency is 16600 nM (active) in assay [5], 11800 nM (active) in assay [3], 469 nM (active) in assay [9] and 935 nM (active) in assay [8]. For the same molecule, the Potency result in assay [7] and in assay [4] was “inactive” each time.

Turning to `C[C@@H]1CC[C@@]2(OC1)OC1CC3C4CC=C5CC(O)CCC5(C)C4CCC3(C)C1[C@@H]2C` (stereo partly specified), the Potency result in assay [7], in [3], in [9], in assay [4] and in assay [8] was “inactive” in each case.

In the case of `Cc1cnc(NC(=O)Nc2cc(Br)c(C)cc2OC[C@@H]2CNCCO2)cn1`, the Potency was 1660 nM (active) in assay [5]; 4690 nM (active) in assay [6]; 1870 nM (active) in [7]; 10500 nM (active) in assay [3]; 5260 nM (active) in assay [8].

Take `C=C[C@@H]1CN2CCC1C[C@H]2[C@H](O)c1ccnc2ccc(OC)cc12` (stereo partly specified): the Potency entry in assay [9] is “inactive”.

Consider `Nc1nc(=O)n([C@H]2C[C@H](O)[C@@H](CO)O2)cc1F`, for which the Potency in assay [5] was 11.8 nM (active); in assay [3], 59 nM (active). In addition, the Potency result in assay [7] and in assay [9] was “inactive” throughout.

In the case of `OC[C@H]1OC(O)C[C@@H](O)[C@H]1O` (stereo partly specified), the Potency entry in assay [7], in assay [3], in [9] and in [4] was “inactive” throughout.
